Consider 14 compounds from PubChem BioAssay.

The nature of assay [1]: inhibitors of TNFa-induced NFkB p65 translocation, primary screen, imaging, HUVEC, MLSMR starter and 10KST1 sets (AID 438;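 active = inhibition above 20% together with a positive visual image hit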;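 note: compound added about 3h40 before a 20 min TNFalpha stimulation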;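 for inhibition: signal is the nuclear over cytoplasmic p65 intensity ratio per well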). The conditions noted are these: HUVEC TNFa-induced p65 nuclear translocation; cell count: measured here: nuclei count (cytotoxicity indicator), at 2.08 µM; inhibition: at 2 µM, stronger effect = higher value, 0% TNFa-plus-vehicle, 100% no-TNFa wells.
The nature of assay [2]: reduction of polyQ htt aggregates in cells – imaging, exon1htt(103Q)mCFP cells, high-content imaging, primary screen (AID 483;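 active = visual image review flags a hit and inhibition of aggregation exceeds 20%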;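 note: compound exposure lasted 3 days before fixation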;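 for nuclei count: percent of the per-plate median nuclei count of sample wells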). The conditions noted are these: exon1htt(103Q)mCFP cell line, aggregate imaging, at 2 µM; inhibition of aggregation: stronger effect = higher value; nuclei count: measured here: cell count, toxicity.
Assay [3] can be described thus: endothelial E-selectin expression blockers – imaging, HUVEC, immunofluorescence, MLSMR starter and 10KST1 sets, primary screen (AID 487;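 active = visually confirmed hit in the image check and inhibition above 20%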;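 for inhibition: signal is fraction of cell area covered by stained E-selectin grains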;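 for nuclei count: 100% = median nuclei count of all wells on the same plate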). The conditions noted are these: HUVEC TNFalpha-induced E-selectin immunofluorescence imaging, at 2 µM; inhibition: stronger effect = higher value; nuclei count: measured here: cell number, toxicity.
In assay [4] the target is Voltage-gated potassium channel subunit beta-2 (Rattus norvegicus) (UniProt P62483). As to the kind of experiment: inhibitors of rat Kvbeta2 reductase activity – biochemical, NADPH fluorescence, primary screen (AID 622;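 active = fluorescence slope higher than the sample average by over 3 SD, cut at about -0.22 in these data, passing the limit was not always enough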;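 note: slope of raw intensity against log time taken from 70 to 1610 s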). As to conditions: recombinant KvBeta, 4-cyanobenzaldehyde reduction, at 10 µM, stronger effect = higher value.
For assay [5] the target is unchanged. As to the kind of experiment: enhancers of rat Kvbeta2 NADPH turnover – biochemical, NADPH fluorescence, primary screen (AID 623;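 active = NADPH fluorescence slope more negative than the mean of all samples by about 3 SD, 99.7% confidence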;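 note: fluorescence intensity change per second fitted from 20 to 320 s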). As to conditions: Recombinant KvBeta, NADPH fluorescence decrease slope, 10 min; at 10 µM; stronger effect = lower value.
In assay [6] the target is Alpha-2C adrenergic receptor (Homo sapiens) (UniProt P18825). As to the kind of experiment: compounds altering alpha2C-coupled GIRK flux – cell-based, HEK293 alpha2C/GIRK1/2, thallium flux, primary screen (AID 624;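 active = fluorescence slope after compound addition differing from the mean of all screened samples at 99.7% confidence, in either direction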;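 note: slope of fluorescence ratio to pre-addition baseline per second over 15 to 24 s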). The conditions noted are these: thallium flux BTC fluorescence, at 10 µM, actives lie on both sides.
Assay [7] is described as follows: blockers of RIG-like receptor reporter activation – cell-based, Sendai virus stimulus, luciferase, 10K MLSCN set, TLR/RLR signaling modifier project, primary screen (AID 602276;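 active = inhibition at or above 50% at 10 µM; inactive = inhibition below 50%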;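 note: firefly luciferase from ISG56 promoter only with Renilla not read in this screen; 0% = Sendai virus plus DMSO and 100% = medium plus DMSO without virus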). The conditions noted are these: HEK293 RL24 IRF3 luciferase reporter, at 10 µM, stronger effect = higher value. On the technique in general: Reporter assays use an easily measured gene product as a stand-in for the process of interest.

Assay [8] is described as follows: TLR3 IRF3 reporter activation blockers – cell-based, poly I:C stimulus, luciferase, 10K MLSCN set, primary screen (AID 602277). As to conditions: HEK293-TLR3 RL24 IRF3 luciferase reporter, at 10 µM, stronger effect = higher value.

Active and inactive are the calls of the source.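 Rule for the calls, unless noted: active = inhibition of the reporter signal at or above 50%; inactive = inhibition below 50%.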

Sequence of Alpha-2C adrenergic receptor (Homo sapiens) (P18825 whole entry, looked up): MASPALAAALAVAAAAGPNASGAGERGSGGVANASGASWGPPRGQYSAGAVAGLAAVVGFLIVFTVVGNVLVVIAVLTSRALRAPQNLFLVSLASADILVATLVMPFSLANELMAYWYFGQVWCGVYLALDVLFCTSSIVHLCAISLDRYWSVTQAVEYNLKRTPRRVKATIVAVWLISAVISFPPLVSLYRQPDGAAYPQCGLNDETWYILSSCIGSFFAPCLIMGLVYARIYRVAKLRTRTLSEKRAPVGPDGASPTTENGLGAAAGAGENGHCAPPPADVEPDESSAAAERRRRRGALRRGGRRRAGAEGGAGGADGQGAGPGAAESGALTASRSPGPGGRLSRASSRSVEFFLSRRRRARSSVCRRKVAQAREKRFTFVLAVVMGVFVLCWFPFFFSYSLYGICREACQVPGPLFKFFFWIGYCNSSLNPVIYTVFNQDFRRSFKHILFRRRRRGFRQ
Sequence of Voltage-gated potassium channel subunit beta-2 (Rattus norvegicus) (P62483 whole entry, looked up): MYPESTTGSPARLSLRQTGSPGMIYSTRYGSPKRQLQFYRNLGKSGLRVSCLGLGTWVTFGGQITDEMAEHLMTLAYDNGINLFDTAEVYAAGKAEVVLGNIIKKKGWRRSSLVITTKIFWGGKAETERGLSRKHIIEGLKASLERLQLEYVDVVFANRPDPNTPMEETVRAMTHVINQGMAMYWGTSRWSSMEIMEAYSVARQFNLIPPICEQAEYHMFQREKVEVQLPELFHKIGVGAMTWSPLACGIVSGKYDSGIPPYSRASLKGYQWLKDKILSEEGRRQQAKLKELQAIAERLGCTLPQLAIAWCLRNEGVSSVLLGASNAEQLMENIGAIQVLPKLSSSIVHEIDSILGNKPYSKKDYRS

As a reminder, the inhibition is the relative decrease from the control value, in per cent. `Cc1ccc(C)c2[nH]c(=O)c(CCNC(=O)c3ccc(Br)o3)cc12`: in assay [1], the cell count is 327. Further, the inhibition in assay [1] was -9.8% (inactive); in assay [3] it was 23.8% (inactive); in assay [7], -1.8% (inactive); in assay [8], -1.41% (inactive). Moreover, the inhibition of aggregation in assay [2] is 14.1% (inactive). Besides, the nuclei count in assay [2] stood at 87%; in assay [3], 97.7%. For the same compound, the fluorescence slope in assay [4] is -0.481 (inactive). In addition, the NADPH fluorescence slope in assay [5] was -0.000268 (inactive). Moreover, the slope in assay [6] was 0.00492 (inactive).

On to `COC(=O)c1cc2ccsc2n1CC(=O)N(C)c1ccccc1`, for which the cell count in assay [1] was determined as 623. Further, the inhibition is -15.1% (inactive) in assay [1], -29.3% (inactive) in assay [3], 13.3% (inactive) in assay [7] and 22.7% (inactive) in assay [8]. Moreover, the inhibition of aggregation in assay [2] was -8.1% (inactive). Moreover, the results for the nuclei count in assay [2] and in assay [3] were 117% and 92.2%, respectively. Besides, the fluorescence slope in assay [4] is -0.261 (inactive). Further, the NADPH fluorescence slope in assay [5] is 4.1e-06 (inactive). Besides, the slope in assay [6] is 0.00481 (inactive).

With `O=c1[nH]c2cc3c(cc2cc1C(c1nnnn1C1CCCCC1)N1CCSCC1)OCCO3` (centres undefined), the cell count in assay [1] stood at 479. For the same compound, the inhibition in assay [1] was 0% (inactive); in assay [3], -10% (inactive); in assay [7], -11.4% (inactive); in assay [8], -7.01% (inactive). Moreover, the inhibition of aggregation in assay [2] was -12.4% (inactive). Further, the figures for the nuclei count in assay [2] and in assay [3] were 106% and 96.7%, respectively. Further, the fluorescence slope in assay [4] was -0.313 (inactive). Moreover, in assay [5], the NADPH fluorescence slope was -3.2e-05 (inactive). The slope in assay [6] is 0.00532 (inactive).

As for `O=C(Oc1ccc(Cl)cc1N1C(=O)CCC1=O)c1ccco1`, the cell count in assay [1] stood at 331. The inhibition in assay [1] was -4.2% (inactive); in assay [3], -182% (inactive); in assay [7], 7.34% (inactive); in assay [8], 31.5% (inactive). In assay [2], the inhibition of aggregation is -31.4% (inactive). The nuclei count in assay [2] turned out to be 114%; in assay [3] it was 134%. Also, in assay [4], the fluorescence slope was -0.463 (inactive). The NADPH fluorescence slope in assay [5] was -1.4e-05 (inactive). The slope in assay [6] was 0.00607 (inactive).

Consider `CC(=O)c1c(C)nn(CC(O)COc2ccc3c(c2)CCC3)c1C` (centres undefined), for which, in assay [1], the cell count amounted to 751. Further, the inhibition is -4.3% (inactive) in assay [1], -169% (inactive) in assay [3], -13.5% (inactive) in assay [7] and -41.8% (inactive) in assay [8]. For the same compound, the inhibition of aggregation in assay [2] is 7.3% (inactive). The nuclei count in assay [2] was 97.4%; in assay [3], 126%. Further, the fluorescence slope in assay [4] was -0.435 (inactive). In addition, the NADPH fluorescence slope in assay [5] was 4e-05 (inactive). Moreover, the slope in assay [6] was 0.00662 (inactive).

With `COc1ccc(CCNC(=O)CSc2nnc(CNc3ccc(Cl)cc3)o2)cc1OC`, the cell count in assay [1] turned out to be 241. Besides, the inhibition in assay [1] is -3.2% (inactive); in assay [3] it was 10.2% (inactive); in assay [7] it was 11.9% (inactive); in assay [8] it was 19.4% (inactive). Moreover, the inhibition of aggregation in assay [2] is 33.1% (active). Moreover, the nuclei count in assay [2] stood at 72.1%; in assay [3], 63.5%. Besides, in assay [4], the fluorescence slope is -0.594 (inactive). In addition, the NADPH fluorescence slope in assay [5] is -1.9e-05 (inactive). In addition, the slope in assay [6] was 0.0062 (inactive).

For the compound `O=C(O)c1cccc(NC(=O)C2C3C=CC(C3)C2C(=O)OCC(F)(F)C(F)F)c1` (centres undefined), the cell count in assay [1] turned out to be 683. The inhibition in assay [1] was 8.3% (inactive); in assay [3] it was -33.6% (inactive); in assay [7], 10.2% (inactive); in assay [8], 26% (inactive). In addition, in assay [2], the inhibition of aggregation is 28.9% (inactive). Further, the values for the nuclei count in assay [2] and in assay [3] were 47.7% and 98.7%, respectively. Besides, the fluorescence slope in assay [4] is -0.38 (inactive). Besides, the NADPH fluorescence slope in assay [5] is -3.4e-05 (inactive). The slope in assay [6] was 0.00482 (inactive).

In the case of `COc1ccc(S(=O)(=O)Cc2ccc(C(=O)N3CCN(c4ccccc4)CC3)o2)cc1`, in assay [1], the cell count is 524. Also, the inhibition was -8.3% (inactive) in assay [1], -89.5% (inactive) in assay [3], -7.36% (inactive) in assay [7] and 26.1% (inactive) in assay [8]. Further, the inhibition of aggregation in assay [2] was 5.7% (inactive). In addition, the nuclei count in assay [2] is 70.9%; in assay [3], 133%. Also, in assay [4], the fluorescence slope is -0.44 (inactive). For the same compound, the NADPH fluorescence slope in assay [5] is -4.3e-05 (inactive). Also, the slope in assay [6] was 0.00594 (inactive).

Consider `CCOc1ccc(C2CC(c3ccccc3C)n3nc(N)nc3N2)cc1` (centres undefined), for which the cell count in assay [1] amounted to 515. Besides, the inhibition in assay [1] was 5% (inactive); in assay [3], -43.7% (inactive); in assay [7], 10.4% (inactive); in assay [8], 25% (inactive). Also, in assay [2], the inhibition of aggregation was 30.8% (inactive). The nuclei count is 91.1% in assay [2] and 90.1% in assay [3]. Further, the fluorescence slope in assay [4] is -0.586 (inactive). Further, the NADPH fluorescence slope in assay [5] is 1.8e-05 (inactive). In assay [6], the slope is 0.00699 (inactive).

Consider `CC(=O)N1CCN(S(=O)(=O)c2ccc(S(=O)(=O)NC3CC3)cc2)CC1`, for which the cell count in assay [1] was determined as 716. Moreover, the inhibition was -8.1% (inactive) in assay [1], 33.9% (inactive) in assay [3], 18.5% (inactive) in assay [7] and 18% (inactive) in assay [8]. Further, the inhibition of aggregation in assay [2] was 0.7% (inactive). For the same compound, the nuclei count in assay [2] came to 99.7%; in assay [3], 112%. Besides, the fluorescence slope in assay [4] was -0.444 (inactive). In addition, the NADPH fluorescence slope in assay [5] is -2.2e-05 (inactive). The slope in assay [6] is 0.00506 (inactive).

As for `Cn1c(SCC(=O)c2ccc(-c3ccccc3)cc2)nnc1-c1ccco1`, the cell count in assay [1] was found to be 248. Further, the inhibition is 4.3% (inactive) in assay [1], -7.1% (inactive) in assay [3], 3.76% (inactive) in assay [7] and 1.41% (inactive) in assay [8]. For the same compound, the inhibition of aggregation in assay [2] is 5.3% (inactive). Besides, the nuclei count in assay [2] worked out at 67.6%; in assay [3], 118%. Further, the fluorescence slope in assay [4] is -0.516 (inactive). In addition, the NADPH fluorescence slope in assay [5] is -5.4e-05 (inactive). Also, the slope in assay [6] is 0.0027 (inactive).

`Cc1nc(SCc2ccc(Br)cc2)[nH]c(=O)c1C`: the cell count in assay [1] was 755. Further, the inhibition in assay [1] is 0.8% (inactive); in assay [3] it was -44.8% (inactive); in assay [7] it was 3.06% (inactive); in assay [8], 29.5% (inactive). For the same compound, in assay [2], the inhibition of aggregation is -11.8% (inactive). Besides, the nuclei count in assay [2] was found to be 76.4%; in assay [3], 117%. In addition, the fluorescence slope in assay [4] is -0.452 (inactive). Also, the NADPH fluorescence slope in assay [5] was -2.5e-05 (inactive). For the same compound, the slope in assay [6] was 0.00691 (inactive).

For the compound `Cc1ccccc1C(=O)NC1CCN(Cc2nnnn2Cc2ccccc2)CC1`, in assay [1], the cell count was 551. Further, the inhibition in assay [1] is -30.6% (inactive); in assay [3], -36.5% (inactive); in assay [7], 7.81% (inactive); in assay [8], 19.8% (inactive). Moreover, the inhibition of aggregation in assay [2] is -10.9% (inactive). Further, the nuclei count in assay [2] was 110%; in assay [3] it was 111%. The fluorescence slope in assay [4] was -0.585 (inactive). Moreover, the NADPH fluorescence slope in assay [5] was -4.3e-05 (inactive). Moreover, the slope in assay [6] is 0.00483 (inactive).

As for `Nc1nc(Nc2ccc(Cl)cc2Cl)nc(C(F)(F)F)n1`, in assay [1], the cell count is 348. The inhibition in assay [1] is 0.6% (inactive); in assay [3], -19.5% (inactive); in assay [7] it was -32.5% (inactive); in assay [8], -84.9% (inactive). For the same compound, the inhibition of aggregation in assay [2] was -0.7% (inactive). Besides, the figures for the nuclei count in assay [2] and in assay [3] were 96.9% and 105%, respectively. In addition, in assay [4], the fluorescence slope was -0.348 (inactive). In assay [5], the NADPH fluorescence slope was -1.8e-06 (inactive). Moreover, in assay [6], the slope was 0.00538 (inactive).
